In PubChem BioAssay (NCATS):
Inconclusive results are not listed. Active and inactive are the calls of the source. Calls follow the shape of the dose curve; as a rule, active = well fitted inhibition curve with a large enough effect; inconclusive = small, poorly fitted or top-dose-only effect; inactive = no such curve, though single readings can be large or run the other way.

target: Cytochrome P450 3A7 (Homo sapiens) (UniProt P24462); assay: Cytochrome P450 family 3 subfamily A member 7 (CYP3A7) small molecule antagonists: luciferase biochemical qHTS assay (AID 1963596); conditions: P450-Glo CYP3A7 enzyme luminescence, 1 h; series mostly up to 57.4 µM; activity change, negative = inhibition: at the top concentration; also: nearly all actives have a fitted effect of over 40% in size
Sequence (P24462 whole entry, looked up): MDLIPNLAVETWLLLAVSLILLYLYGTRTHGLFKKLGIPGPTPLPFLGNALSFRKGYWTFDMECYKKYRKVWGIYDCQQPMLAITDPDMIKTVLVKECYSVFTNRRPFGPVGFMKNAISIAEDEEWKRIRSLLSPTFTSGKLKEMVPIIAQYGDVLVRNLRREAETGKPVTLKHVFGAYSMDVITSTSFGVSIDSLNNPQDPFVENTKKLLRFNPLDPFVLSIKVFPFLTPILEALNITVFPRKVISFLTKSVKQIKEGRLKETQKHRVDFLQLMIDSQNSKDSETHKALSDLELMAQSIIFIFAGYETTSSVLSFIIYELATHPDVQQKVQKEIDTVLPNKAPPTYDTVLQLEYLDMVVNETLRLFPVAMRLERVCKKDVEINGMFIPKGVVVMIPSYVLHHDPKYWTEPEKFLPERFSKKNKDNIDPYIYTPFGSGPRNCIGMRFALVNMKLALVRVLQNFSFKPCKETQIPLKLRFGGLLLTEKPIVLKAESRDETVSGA
In short: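 Luminescence from luciferin released by CYP3A7 from a proluciferin substrate, read 20 min after detection reagent. Compound and enzyme-substrate mix sat 10 min before NADPH regeneration solution; reaction ran 1 h at room temperature.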
% is scaled to controls: 0 for no effect and ±100 for the full control effect; potency is read from the fitted curve at half-maximal effect.

Compound | activity change, negative = inhibition | Potency
Nc1ncn([C@@H]2O[C@H](CO)[C@@H](O)[C@H]2O)c(=O)n1 | 16.9% (inactive) | –
FC(F)OC(Cl)C(F)(F)F (stereo not given) | 3.01% (inactive) | –
Cc1c(C)c2c(c(C)c1O)CC[C@@](C)(CCC[C@H](C)CCC[C@H](C)CCCC(C)C)O2 | 0% (inactive) | –
Cc1ccc(C(=O)c2cn(CC(=O)Nc3ccc4c(c3)OCCO4)c3nc(C)ccc3c2=O)cc1 | -31% (inactive) | –
C[C@@H](C(=O)O)c1ccc(-c2ccccc2)c(F)c1 | 5.93% (inactive) | –
C[C@H](CCCC(C)(C)O)[C@H]1CC[C@H]2[C@@H]3CC=C4C[C@@H](O)CC[C@]4(C)[C@H]3CC[C@]12C | 2.19% (inactive) | –
C=CCCCCCCCCC(=O)OC | -0.826% (inactive) | –
Cc1ccc(-n2nc3c(N4CCCC(C(=O)NCc5ccccc5C)C4)nnc(C)c3c2C)cc1 (stereo not given) | – | 756 nM (active)
Nc1nc(=O)n([C@@H]2CS[C@H](CO)O2)cc1F | 3.71% (inactive) | –
CCOC(=O)C(CCc1ccccc1)NC1CCCN2CCCC(C(=O)O)N2C1=O (stereo not given) | -11.2% (inactive) | –
CN(C)C(=O)NC1CCC(CCN2CCN(c3cccc(Cl)c3Cl)CC2)CC1 (stereo not given) | 2.99% (inactive) | –
COc1ccc(C(=O)NC(c2ccccc2Cl)c2cc(Cl)c3cccnc3c2O)cc1 (stereo not given) | 1.52% (inactive) | –
CC(C)[C@@H]1CC[C@@H](C)C[C@H]1OC(=O)c1ccccc1O | 5.46% (inactive) | –
CCCCc1c(-c2ccc(OC)cc2)[nH]c2nccnc12 | 0% (inactive) | –
COc1ccc(-c2n[nH]c3c2cnc2cc(OC)c(OC)cc23)cc1 | -22.5% (inactive) | –
NC(=O)OCC(O)COc1ccc(Cl)cc1 (stereo not given) | 36.4% (inactive) | –
C=CS(=O)(=O)O | 0.832% (inactive) | –
O=C(NC1CCC1)c1ccc(C#Cc2cccc(F)c2)nc1 | 8.39% (inactive) | –
CCCCCCOC(=O)c1cccnc1 | -19% (inactive) | –
Cc1ccc(S(=O)(=O)Nc2nc3n(n2)C(c2ccc(F)cc2)C=C(c2ccccc2)N3)cc1 (stereo not given) | 15.7% (inactive) | –

Compound | activity change, negative = inhibition | Potency
Fc1ccc(-c2nc(-c3c(F)cccc3F)[nH]c2-c2ccncc2)cc1 | 0% (inactive) | –
CC(C)c1cccc(O)c(=O)c1 | 0.829% (inactive) | –
Nc1nccs1 | -8.65% (inactive) | –
Cc1ccc(Nc2nnc(-c3ccc([N+](=O)[O-])cc3)o2)cc1Cl | -12.6% (inactive) | –
O=C(O)[C@@H]1CSCN1 | -3.19% (inactive) | –
COc1ccc(C=CC(=O)O)cc1 | 2.44% (inactive) | –
CCC(=C(c1ccc(OCCN2CCCC2)cc1)c1ccc(OCCN2CCCC2)cc1)c1ccccc1 | 0% [at 11.5 µM] (inactive) | –
CCCCC(O)c1ccccc1 (stereo not given) | 1.72% (inactive) | –
NS(=O)(=O)c1ccc(NC(=O)Nc2ccc(F)cc2)cc1 | -0.134% (inactive) | –
O=C(O)c1cc(C(F)(F)F)ccc1N1CC[C@H](OCc2ccccn2)C1 | -11% (inactive) | –
CCc1ccc(OCCn2c(C3CC(=O)N(Cc4ccc(F)cc4)C3)nc3ccccc32)cc1 (stereo not given) | 9.49% (inactive) | –
Cc1ccc(S(=O)(=O)Nc2nc3n(n2)C(c2ccc(Cl)cc2)C=C(c2ccccc2)N3)cc1 (stereo not given) | -29.3% (inactive) | –
COC(C(=O)N1Cc2[nH]nc(NC(=O)c3ccc(N4CCN(C)CC4)cc3)c2C1)c1ccccc1 (stereo not given) | -14.3% (inactive) | –
O=C(Nc1ccccc1C(=O)Nc1ccc(CCO)cc1)c1ccc([N+](=O)[O-])cc1 | 0% (inactive) | –
N#Cc1cc(C2=Nc3ccc(Br)cc3NC(=O)C2)ccn1 | -1.74% (inactive) | –
CC(=O)NC[C@H]1CN(c2ccc(N3CCSCC3)c(F)c2)C(=O)O1 | -20.4% (inactive) | –
CCOC(=O)c1ccc(NC(=O)c2cc(=O)c3ccc(C)c(C)c3o2)cc1 | -22.1% (inactive) | –
CCCC(=O)O | -11.8% (inactive) | –
CCCN(CCN1CCN(c2ccccc2OC)CC1)C1CCc2ncsc2C1 (stereo not given) | 22.7% (inactive) | –
NC[C@H]1CCC[C@@H](CNC(=O)[C@@H](Cc2c[nH]c3ccccc23)NC(=O)N2CCC3(C=Cc4ccccc43)CC2)C1 | 0% (inactive) | –
